Most compounds without a hit are left out; they make up all but 11% or so of the library.
L major viab: inhibitors of Leishmania major promastigote growth; Leishmania major promastigotes, resazurin fluorescence viability; inhibition, % at 10 µM; actives 9% (n = 200,000); in the data active means inhibition above about 50%;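 further: promastigotes grown with compound for 44 hours at 28 °C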
WT yeast gro inh: growth inhibition of WT yeast, mitochondrial fusion screen | inhibition, % at 10 µM | mitochondrial fusion phenotypic screen, WT strain | actives 2.1% (n = 190,000); in the data active means inhibition above about 58%; tested in S. cerevisiae
Ins promoter up: MIN6 insulin promoter up-regulation; AID 1625; z-score at 5 µM; MIN6 insulin promoter-GFP reporter, high-content imaging; active compounds read high; actives 0.3% (n = 190,000);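 active means z-score above 3 at 5 µM with at least 500 cells counted in the well; inconclusive means wells under 500 cells, flagged as cytotoxic or low count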
INS promoter inh: TRM-6 insulin promoter activity inhibition; TRM-6 cells (human fetal islet line), insulin promoter-eGFP reporter, imaging; reporter expression induced with tamoxifen; inhibition, % at 2 µM; actives 0.9% (n = 130,000); AID 1273;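 active means inhibition above the mean plus 3 SD, with well images judged a real hit on visual review, cut at about 60% in these data, passing the limit was not always enough; inconclusive means inhibition over the cutoff but images rejected on review; inactive means inhibition not above the cutoff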
Autophagy HCS: modulators of autophagy. AID 463193. MEF GFP-LC3 puncta imaging; test concentration mostly 10 µM. actives 0.98% (n = 190,000). calls only at 10 µM (by protocol);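 active means percentage of spot-positive cells more than 3 SD above its plate mean, without a fluorescence outlier flag or 80% toxicity; inconclusive means no clear call, values can overlap the other calls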;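 further: spot-positive cell cutoff set from DMSO-treated cells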
* hit, by the source's call; i = inactive; ? = inconclusive; / = not tested or not shown; + = active, no number.

SMILES	L major viab	WT yeast gro inh	Ins promoter up	INS promoter inh	Autophagy HCS
COc1ccc2[nH]c(=O)c(C(c3nnnn3C3CCCC3)N(C)C3CCCCC3)cc2c1 (stereo not drawn)	53*	-5	-0.01	41	i
COc1cc(/C=C/C(=O)OCC(=O)Nc2ccc(S(=O)(=O)N3CCCC3)cc2)ccc1O	-2	-16	0.01	/	i
CCCCC(=O)Nc1nnc(-c2ccco2)o1	-4	5	1.5	/	i
Cc1ccc2c(c1)oc(=O)n2CC(=O)c1ccccc1	/	/	-0.31	/	/
COc1ccc(OC)c2[nH]c(=O)c(CCNC(=O)c3ccc(Br)o3)cc12	7	31	-1.1	86*	i
CCN(CC)CCCNC(=O)CC1Oc2ccc(C)cc2NC1=O (stereo not drawn)	-4	-13	1	/	i
COc1ccc(C2C(C#N)=C(N)N(c3cccnc3)C3=C2C(=O)CC(C)(C)C3)cc1OC (stereo not drawn)	-8	-1	1	0	i
COc1ccccc1C1C2CCCCC2(O)CCN1CC(=O)Nc1ccccc1 (stereo not drawn)	8	14	-0.67	3	i
CCOc1ccccc1OC(=O)c1cc2ccccc2oc1=O	-1	12	-0.2	-32	i
Cn1c(O)c(N=Nc2nc(-c3ccccc3)cs2)c2ccccc21	66*	7	0.77	-32	i
COCCN1CCC(CNCc2cn(-c3cc(C)ccc3C)nc2-c2ccccc2)C1 (stereo not drawn)	100*	9	-0.32	/	i
N#CCC(=O)Nn1c(=S)[nH]c2ccccc2c1=O	-1	-6	1.4	20	i
CCOC(=O)c1ccc(Oc2nc(NC(C)(C)C)nc(N(C)C)n2)cc1	17	65*	0.96	35	i
O=C(COC(=O)c1cccc(S(=O)(=O)N2CCc3ccccc32)c1)Nc1ccc(Cl)cn1	-8	18	-0.31	/	i
CCOc1ccc(NC(=O)C2CC=CCC2C(=O)O)cc1 (stereo not drawn)	-3	-27	-0.53	-3	i
COc1ccccc1NC(=S)N(Cc1ccco1)Cc1cc2cc(C)c(C)cc2[nH]c1=O	37	9	/	-192	i
O=C(O)C1=C(OCc2ccccc2)C(=O)NCC1	-5	-1	/	-6	i
O=C(COc1ccc2ccc(=O)oc2c1)N1CCN(c2ccccc2)CC1	69*	-10	0.88	/	i
Cc1ccc(C(=O)NC2CCCc3ccccc32)o1 (stereo not drawn)	16	4	-0.38	-29	i
CN(C)C(=S)Nc1nc2ccccc2s1	16	74*	/	/	i
CCCCC(=O)c1ccc(O)cc1O	-4	10	/	13	+
CCOc1ccc2nc(N3CCC(C(=O)NCCCN4CCOCC4)CC3)sc2c1	/	/	1.6	/	/
CSc1nc(Sc2ccccc2Cl)c2ccccc2n1	-1	68*	-0.17	27	i
Cc1ccc(NC(=O)C2(NC(=O)c3ccccn3)CCCCC2)cc1Br	58*	35	0.35	-69	i
NS(=O)(=O)c1ccc(N/N=C2/CCCCC2C2CCCCC2)c([N+](=O)[O-])c1 (stereo not drawn)	23	96*	/	3	i
SMILES	L major viab	WT yeast gro inh	Ins promoter up	INS promoter inh	Autophagy HCS
C=CCN1C(=O)/C(=C/c2ccc(OCC(=O)O)cc2)S/C1=N/c1nccs1	-5	2	0.45	22	i
COc1ccc(-c2cc(C(F)(F)F)n3nc(C(=O)N4CCCCC4)cc3n2)cc1OC	0	10	?	43	i
CNc1nc(N)nc(OC(C(F)(F)F)C(F)(F)F)n1	4	0	-1.3	12	i
Cn1c(=O)cc(SCC(=O)N2CCN(c3ccccc3)CC2)c2ccccc21	9	-1	-0.21	85*	i
CCOc1cc(/C=C/c2cc(C(=O)O)c3ccccc3n2)ccc1OC	-5	-5	0.11	21	i
CCOC(=O)Nc1sc(C)c(C)c1C(N)=O	-2	-14	0.76	/	i
O=C(O)c1cc(NN=Nc2ccc(Br)cc2)cc([N+](=O)[O-])c1	/	/	0.05	/	/
CN(C(=O)CCl)C1CCCc2ccccc21 (stereo not drawn)	86*	-15	1.1	/	i
O=NN(CCc1ccncc1)c1ccc(OCc2ccccc2)cc1	86*	-36	/	-8	i
O=C(CN(c1ccc(Br)cc1)S(=O)(=O)c1ccc(Cl)c([N+](=O)[O-])c1)NCCc1ccccc1	-5	0	0.58	/	i
O=C1c2cccc3c([N+](=O)[O-])ccc(c23)C(=O)N1Cc1cccnc1	100*	64*	2.9	i	i
c1ccc(-c2ncc(-c3ccn[nH]3)s2)cc1	-6	2	-0.66	55	i
CCN1/C(=N\N)c2cccc3cccc1c23	7	9	1.8	/	+
N/C(Cc1ccc([N+](=O)[O-])cc1)=N\OC(=O)c1ccc2ccccc2c1	17	81*	0.3	9	i
COc1ccc(OC)c(N2C(N)=C(C#N)C(c3ccc(OC)c(O)c3)C3=C2CC(C)(C)CC3=O)c1 (stereo not drawn)	/	/	-0.19	/	/
O=C(CN(Cc1ccco1)C(=O)CCC(=O)Nc1ccccn1)NCCc1ccccc1	98*	-7	/	-36	i
CCN(CC)S(=O)(=O)c1cc(-c2nn(C)c(=O)c3ccccc23)ccc1C	87*	3	0.12	-7	i
CCCN(CCC)S(=O)(=O)c1ccc(C(=O)OCCN2C(=O)c3cccc4c(N5CCOCC5)ccc(c34)C2=O)cc1	14	-4	6.2*	-89	+
CC1CCC(C(C)C)C(OCC(O)CN2CCN(Cc3ccccc3)CC2)C1 (stereo not drawn)	93*	-7	1.6	-3	i
Cc1ccc(N2CC(O)=C(c3ccccc3)C2=N)cc1	-5	-6	-0.86	73*	i
COC(=O)Nc1nn(-c2ccc(OC)cc2)c(=O)c(C#N)c1C	9	20	0.23	-287	i
COc1ccc(NC(=O)N2CCN(c3cccc(C(F)(F)F)c3)CC2)cc1	0	4	/	75*	i
COc1cccc(N(CC(=O)NCc2ccco2)C(=O)CCC(=O)Nc2nccs2)c1	/	/	-0.12	/	/
NC(=O)COc1ccc2oc(-c3ccccc3)cc(=O)c2c1	7	6	-0.47	30	i
Cn1c(=O)cc(OCCCC(=O)N2CCN(c3ccccc3)CC2)c2ccccc21	0	58*	2	/	i
SMILES	L major viab	WT yeast gro inh	Ins promoter up	INS promoter inh	Autophagy HCS
COc1ccccc1OCCCCN1CCN(C(c2ccccc2)c2ccccc2)CC1	93*	47	-0.73	15	i
CCN1CCN(c2ncc3c(n2)CC(c2cc(OC)c(OC)c(OC)c2)CC3=O)CC1 (stereo not drawn)	100*	0	-4	38	i
COc1ccc(N2CCN(c3ncnc4c3[nH]c3ccccc34)CC2)cc1	14	0	0.73	/	i
CCCC(Oc1ccc(Br)cc1)c1nc2c3cc(OC)c(OC)cc3nc(=S)n2[nH]1 (stereo not drawn)	97*	45	/	/	i
Nc1ccc(N2CCCCCC2)cc1	100*	-8	-0.85	-129	i
O=C(COc1ccc(Br)cc1CNC1CCCCC1)NCCc1ccccc1	93*	14	-0.65	/	i
Cc1ccc2cc(CN(Cc3nnnn3C3CCCC3)C3CCCCC3)c(=O)[nH]c2c1C	-3	-17	-0.06	15	i
S=C(Nc1ccc(Cl)c(Cl)c1)NN1CCOCC1	-4	0	-0.6	/	i

Screens: PubChem BioAssay, several laboratories
